Experimental findings from PubChem BioAssay are described below.

Values joined by “and” are separate entries in the source; they are usually repeats but may differ in a detail not shown here. Equal entries are not always repeated. Unmarked numbers belong to inactive results. How the calls were made is not given here.

The test system of one assay is Botulinum neurotoxin type F light chain protease (Clostridium botulinum). As to the kind of experiment: Clostridium botulinum type F light chain protease inhibitors, microsphere substrate cleavage, validation (AID 588459). The settings on record: multiplex microsphere protease substrate cleavage assay, flow cytometry; at 10 µM; active compounds read high.
The term inhibition denotes the drop in the measured response relative to a control, in per cent. For `Cc1nc(N[C@@H](Cc2c[nH]c3ccccc23)C(=O)O)c2oc3ccccc3c2n1`, the inhibition was 1.3%.

`O=C(c1cccnc1)N1N=C(C2CC2)CC1(O)C(F)(F)F` (stereo not given): the inhibition is 2%.

As for `COc1cc(C2C(C(=O)c3ccc(C)o3)=C(O)C(=O)N2Cc2cccnc2)ccc1O` (stereo not given), the inhibition is 1.8%.

`O=c1cc(Cn2ccnc2)c2cc3c(cc2o1)CCC3`: the inhibition is 1.9%.

As for `COc1cccc(C2CCCN2Cc2nc(CCC(C)C)no2)c1` (stereo not given), the inhibition is -2.5%.

In the next assay the target is Botulinum neurotoxin type A (Clostridium botulinum) (UniProt P0DPI0). As to the kind of experiment: BoNT/A light chain protease inhibitors, biochemical, multiplex microsphere flow cytometry, validation set (AID 588460). The settings on record: at 10 µM, active compounds read high. A general note: In flow cytometry, cells or beads pass a laser one at a time.
Botulinum neurotoxin type A (Clostridium botulinum), sequence (P0DPI0 whole entry, looked up): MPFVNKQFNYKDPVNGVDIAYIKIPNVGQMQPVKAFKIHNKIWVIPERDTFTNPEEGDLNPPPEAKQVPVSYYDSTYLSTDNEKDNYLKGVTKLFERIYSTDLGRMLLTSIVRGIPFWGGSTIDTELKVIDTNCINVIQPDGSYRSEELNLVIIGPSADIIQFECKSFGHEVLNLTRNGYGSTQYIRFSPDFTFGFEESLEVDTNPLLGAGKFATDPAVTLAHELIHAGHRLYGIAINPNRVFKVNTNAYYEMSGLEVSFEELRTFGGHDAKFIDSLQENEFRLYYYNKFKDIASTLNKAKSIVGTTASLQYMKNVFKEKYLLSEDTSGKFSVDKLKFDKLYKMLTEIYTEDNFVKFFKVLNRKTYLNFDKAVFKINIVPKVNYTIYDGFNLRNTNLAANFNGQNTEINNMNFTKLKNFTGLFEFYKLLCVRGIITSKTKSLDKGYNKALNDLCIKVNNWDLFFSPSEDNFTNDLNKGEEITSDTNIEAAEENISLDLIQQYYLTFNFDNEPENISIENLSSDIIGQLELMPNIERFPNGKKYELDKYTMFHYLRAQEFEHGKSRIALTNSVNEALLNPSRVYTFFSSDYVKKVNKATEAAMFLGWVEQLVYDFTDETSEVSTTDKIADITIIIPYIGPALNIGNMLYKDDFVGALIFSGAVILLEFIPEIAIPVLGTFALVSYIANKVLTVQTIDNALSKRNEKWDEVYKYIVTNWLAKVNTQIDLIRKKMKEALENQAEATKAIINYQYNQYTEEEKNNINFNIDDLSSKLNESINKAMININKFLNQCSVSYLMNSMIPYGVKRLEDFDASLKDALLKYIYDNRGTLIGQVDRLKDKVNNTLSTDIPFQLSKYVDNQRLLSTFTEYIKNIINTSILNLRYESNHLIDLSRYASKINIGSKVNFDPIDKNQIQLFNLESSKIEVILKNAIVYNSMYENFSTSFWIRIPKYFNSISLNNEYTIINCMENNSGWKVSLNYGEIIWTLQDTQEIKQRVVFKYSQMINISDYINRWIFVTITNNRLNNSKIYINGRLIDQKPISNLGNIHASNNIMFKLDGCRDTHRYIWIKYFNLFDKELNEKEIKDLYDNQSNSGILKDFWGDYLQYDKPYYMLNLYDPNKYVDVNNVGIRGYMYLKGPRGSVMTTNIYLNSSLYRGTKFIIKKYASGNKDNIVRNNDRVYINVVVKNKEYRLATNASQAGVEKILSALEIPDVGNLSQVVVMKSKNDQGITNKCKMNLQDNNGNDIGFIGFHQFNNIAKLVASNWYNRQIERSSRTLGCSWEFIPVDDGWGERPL
Regarding `O=c1ccc2ccccc2o1`, the inhibition is -1.4%.

As to `CSc1ccc2c(c1)N(CCC1CCCCN1C)c1ccccc1S2` (stereo not given), the inhibition is -0.8%.

Turning to `O=C(/C=C/c1ccc(F)cc1)N1CC[C@@]2(O)CCCC[C@H]2C1`, the inhibition is -2.2%.

For the molecule `COc1ccccc1N=CC1=C(O)CC(c2ccccc2)CC1=O` (stereo not given), the inhibition is 2.2%.

For the molecule `COc1cc(C(=O)CCN2CCC(c3ccccc3)C2)cc(OC)c1OC` (stereo not given), the inhibition is 1.9%.

As for `COc1cc2c(cc1OC)C(c1ccccc1)=NCC2`, the inhibition was 0.8%.

`COc1ccccc1C(=O)c1cc2ccc(O)cc2oc1=O`: the inhibition was 0.1%.

Regarding `O=C(O)C1Cc2ccccc2CN1S(=O)(=O)c1ccccc1` (stereo not given), the inhibition is 0.6%.

As for `c1ccc(SSc2ccccc2)cc1`, the inhibition is -1.5%.

As for `Cc1ccc(N(CC2=NCCN2)c2cccc(O)c2)cc1`, the inhibition is -1.3% and -1.2% and -1.7%.

Turning to `CCn1c(SCC(=O)c2ccccc2)nc2ccccc2c1=O`, the inhibition is -0.1%.

For the molecule `CCCCNc1ccc(C(=O)OCCN(C)C)cc1`, the inhibition is 0.4%.

For `CCc1nc(N)nc(N)c1-c1ccc(Cl)cc1`, the inhibition was -0.6%.

For `O=C(Cc1ccccc1)NNC(=O)Cc1ccccc1`, the inhibition is 1.7%.

As for `COc1ccc(-c2nc(NC(C)=O)sc2-c2ccc(OC)cc2)cc1`, the inhibition is 1%.

As to `O=C(COc1ccc2ccc(=O)oc2c1)c1ccccc1`, the inhibition was -1.1%.

For the molecule `N#Cc1c2c(c(-c3ccccc3)[nH]c1=O)CCCC2`, the inhibition is -0.9%.

For the molecule `Cc1cccc2c(C(=O)O)cc(-c3cccnc3)nc12`, the inhibition was -0.5%.

For `CNC(=O)Oc1ccc2c(c1)[C@]1(C)CCN(C)[C@@H]1N2C`, the inhibition is 1.1%.

`C[C@]12C[C@H](O)[C@H]3[C@@H](CCC4=CC(=O)CC[C@@]43C)[C@@H]1CC[C@@H]2C(=O)CO`: the inhibition is -0.6%.

As to `CC(C)CCNC(=O)[C@H](CC(C)C)NC(=O)[C@H]1O[C@@H]1C(=O)O`, the inhibition was 1.5%.

As for `CC1CCCC(C)N1NC(=O)c1ccc(Cl)c(S(N)(=O)=O)c1` (stereo not given), the inhibition was 0.8%.

For the molecule `CC(C)[C@H]1CN(C)CCN1Cc1cn(C)nc1-c1cccc(Cl)c1`, the inhibition is 8.3%.

Regarding `Fc1ccccc1CNCCC(Cc1ccccc1)c1ccc2c(c1)OCO2` (stereo not given), the inhibition is -0.6%.

As to `O=C(c1cccc2ccccc12)C1CCCN(C(=O)CCN2CCCO2)C1` (stereo not given), the inhibition is 1.1%.

On to `CCOC(=O)c1cccc(P(C)(C)=O)c1`, for which the inhibition is -0.5%.

Consider `CC1(C)c2ccccc2N2CC(=O)NC21/C=C/c1ccco1` (stereo not given), for which the inhibition is 0.5%.

For the molecule `CC(=O)NCCCCCCNC(C)=O`, the inhibition was 2.3%.

`COc1ccc(NC(=O)C2C(=O)N(CCO)C3(C)CC2c2ccccc2O3)cc1` (stereo not given): the inhibition was 1.3%.

With `Cc1ccccc1C(=O)Oc1ccc(Sc2ccc(O)cc2)cc1`, the inhibition is -0.4%.

As to `CC1(C)Cc2nc3oc4c(NCc5ccccc5)ncnc4c3cc2CO1`, the inhibition is 0.2%.

Turning to `NC(=O)c1cnccn1`, the inhibition is 0.7%.

For the molecule `COc1cc(COc2ccc3c(C)c(Cc4ccccc4)c(=O)oc3c2)cc(OC)c1OC`, the inhibition was 0.9%.

With `CC(=O)NC(Cc1ccccc1)C(=O)OCC(=O)c1ccccc1` (stereo not given), the inhibition was -1.5%.

For the molecule `COc1ccc(C2(CCN=Cc3ccc(N(C)C)cc3)CCOC(C)(C)C2)cc1` (stereo not given), the inhibition is 1.6%.

As for `Cc1nc(N[C@@H](Cc2c[nH]c3ccccc23)C(=O)O)c2oc3ccccc3c2n1`, the inhibition is -0.2%.

On to `O=C(c1cccnc1)N1N=C(C2CC2)CC1(O)C(F)(F)F` (stereo not given), for which the inhibition was 1%.

Turning to `COc1cc(C2C(C(=O)c3ccc(C)o3)=C(O)C(=O)N2Cc2cccnc2)ccc1O` (stereo not given), the inhibition is -0.4%.

Take `O=c1cc(Cn2ccnc2)c2cc3c(cc2o1)CCC3`: the inhibition was -1.1%.

Regarding `COc1cccc(C2CCCN2Cc2nc(CCC(C)C)no2)c1` (stereo not given), the inhibition is -0.8%.

The target of the next assay is Lethal factor (Bacillus anthracis) (UniProt P15917). As to the kind of experiment: Bacillus anthracis lethal factor inhibition, microsphere flow cytometry protease assay, validation at 10 µM (AID 588461). The settings on record: multiplex microsphere protease cleavage assay, active compounds read high.
Lethal factor (Bacillus anthracis), sequence (P15917 whole entry, looked up): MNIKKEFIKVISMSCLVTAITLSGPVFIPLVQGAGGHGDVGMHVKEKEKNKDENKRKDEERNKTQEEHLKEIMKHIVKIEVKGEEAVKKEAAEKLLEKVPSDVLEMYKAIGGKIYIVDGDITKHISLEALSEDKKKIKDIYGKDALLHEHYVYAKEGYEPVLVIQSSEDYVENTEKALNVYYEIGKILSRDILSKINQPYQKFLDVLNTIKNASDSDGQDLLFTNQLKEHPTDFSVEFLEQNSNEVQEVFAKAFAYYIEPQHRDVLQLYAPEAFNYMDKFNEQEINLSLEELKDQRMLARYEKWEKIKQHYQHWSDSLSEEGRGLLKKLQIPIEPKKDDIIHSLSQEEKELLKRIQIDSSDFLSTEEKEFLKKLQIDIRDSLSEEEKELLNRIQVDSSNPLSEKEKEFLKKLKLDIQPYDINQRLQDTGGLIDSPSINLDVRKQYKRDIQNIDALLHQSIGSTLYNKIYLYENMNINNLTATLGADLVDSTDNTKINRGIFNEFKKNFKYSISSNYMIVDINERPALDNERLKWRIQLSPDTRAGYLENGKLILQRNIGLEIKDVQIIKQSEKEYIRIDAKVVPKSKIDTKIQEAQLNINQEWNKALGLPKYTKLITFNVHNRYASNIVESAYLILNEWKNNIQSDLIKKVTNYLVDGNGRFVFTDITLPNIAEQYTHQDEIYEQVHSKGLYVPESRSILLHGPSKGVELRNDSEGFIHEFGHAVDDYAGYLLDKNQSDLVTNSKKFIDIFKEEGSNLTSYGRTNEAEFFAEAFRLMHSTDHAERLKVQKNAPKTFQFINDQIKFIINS
As for `O=c1ccc2ccccc2o1`, the inhibition is -1.4%.

For `CSc1ccc2c(c1)N(CCC1CCCCN1C)c1ccccc1S2` (stereo not given), the inhibition was -7%.

On to `O=C(/C=C/c1ccc(F)cc1)N1CC[C@@]2(O)CCCC[C@H]2C1`, for which the inhibition is 5.2%.

Consider `COc1ccccc1N=CC1=C(O)CC(c2ccccc2)CC1=O` (stereo not given), for which the inhibition was -5%.

With `COc1cc(C(=O)CCN2CCC(c3ccccc3)C2)cc(OC)c1OC` (stereo not given), the inhibition was 6.6%.

As to `COc1cc2c(cc1OC)C(c1ccccc1)=NCC2`, the inhibition is 7%.

`COc1ccccc1C(=O)c1cc2ccc(O)cc2oc1=O`: the inhibition was 2.7%.

Consider `O=C(O)C1Cc2ccccc2CN1S(=O)(=O)c1ccccc1` (stereo not given), for which the inhibition was -3.3%.

`c1ccc(SSc2ccccc2)cc1`: the inhibition is -8.9%.

With `Cc1ccc(N(CC2=NCCN2)c2cccc(O)c2)cc1`, the inhibition was -2.4% and -9.5% and -5.2%.

As to `CCn1c(SCC(=O)c2ccccc2)nc2ccccc2c1=O`, the inhibition was -5.1%.

For `CCCCNc1ccc(C(=O)OCCN(C)C)cc1`, the inhibition was 2.7%.

Take `CCc1nc(N)nc(N)c1-c1ccc(Cl)cc1`: the inhibition is -2.6%.

For `O=C(Cc1ccccc1)NNC(=O)Cc1ccccc1`, the inhibition was -1.2%.

Turning to `COc1ccc(-c2nc(NC(C)=O)sc2-c2ccc(OC)cc2)cc1`, the inhibition was 2.3%.

In the case of `O=C(COc1ccc2ccc(=O)oc2c1)c1ccccc1`, the inhibition is 1%.

Consider `N#Cc1c2c(c(-c3ccccc3)[nH]c1=O)CCCC2`, for which the inhibition was 2.3%.

On to `Cc1cccc2c(C(=O)O)cc(-c3cccnc3)nc12`, for which the inhibition was -6.1%.

For `CNC(=O)Oc1ccc2c(c1)[C@]1(C)CCN(C)[C@@H]1N2C`, the inhibition was 0.5%.

As to `C[C@]12C[C@H](O)[C@H]3[C@@H](CCC4=CC(=O)CC[C@@]43C)[C@@H]1CC[C@@H]2C(=O)CO`, the inhibition is -9.2%.

Regarding `CC(C)CCNC(=O)[C@H](CC(C)C)NC(=O)[C@H]1O[C@@H]1C(=O)O`, the inhibition was -3%.

As to `CC1CCCC(C)N1NC(=O)c1ccc(Cl)c(S(N)(=O)=O)c1` (stereo not given), the inhibition is 5.8%.

For `CC(C)[C@H]1CN(C)CCN1Cc1cn(C)nc1-c1cccc(Cl)c1`, the inhibition was 8.2%.

With `Fc1ccccc1CNCCC(Cc1ccccc1)c1ccc2c(c1)OCO2` (stereo not given), the inhibition was 1.9%.

`O=C(c1cccc2ccccc12)C1CCCN(C(=O)CCN2CCCO2)C1` (stereo not given): the inhibition is 2.5%.

`CCOC(=O)c1cccc(P(C)(C)=O)c1`: the inhibition was -5%.

In the case of `CC1(C)c2ccccc2N2CC(=O)NC21/C=C/c1ccco1` (stereo not given), the inhibition was 0.4%.

For `CC(=O)NCCCCCCNC(C)=O`, the inhibition is 10.8%.

For `COc1ccc(NC(=O)C2C(=O)N(CCO)C3(C)CC2c2ccccc2O3)cc1` (stereo not given), the inhibition was -1.3%.

With `Cc1ccccc1C(=O)Oc1ccc(Sc2ccc(O)cc2)cc1`, the inhibition was -3.8%.

On to `CC1(C)Cc2nc3oc4c(NCc5ccccc5)ncnc4c3cc2CO1`, for which the inhibition was 2.2%.

As to `NC(=O)c1cnccn1`, the inhibition was 5.7%.

Turning to `COc1cc(COc2ccc3c(C)c(Cc4ccccc4)c(=O)oc3c2)cc(OC)c1OC`, the inhibition is -2.3%.

Consider `CC(=O)NC(Cc1ccccc1)C(=O)OCC(=O)c1ccccc1` (stereo not given), for which the inhibition is -3.3%.

For the molecule `COc1ccc(C2(CCN=Cc3ccc(N(C)C)cc3)CCOC(C)(C)C2)cc1` (stereo not given), the inhibition was -2%.

As for `Cc1nc(N[C@@H](Cc2c[nH]c3ccccc23)C(=O)O)c2oc3ccccc3c2n1`, the inhibition is -6.5%.

In the case of `O=C(c1cccnc1)N1N=C(C2CC2)CC1(O)C(F)(F)F` (stereo not given), the inhibition is 4.2%.

Regarding `COc1cc(C2C(C(=O)c3ccc(C)o3)=C(O)C(=O)N2Cc2cccnc2)ccc1O` (stereo not given), the inhibition is -0.1%.

For `O=c1cc(Cn2ccnc2)c2cc3c(cc2o1)CCC3`, the inhibition was -3.2%.

Take `COc1cccc(C2CCCN2Cc2nc(CCC(C)C)no2)c1` (stereo not given): the inhibition is -7.6%.
